Test results published in PubChem BioAssay.
Unmarked numbers belong to inactive results. Active and inactive are the calls of the source. Rule as the data show it: active = inhibition above about 42%; inactive = the rest.

Each compound was assayed against Nuclear receptor subfamily 5 group A member 2 (Homo sapiens) (UniProt O00482) (assay: LRH-1 (NR5A2) inverse agonists, retest, confirmation, cell-based, luminescence (AID 651613;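 also: HEK293T cells co-transfected with LRH-1 and StAR promoter luciferase reporter; 0% = vehicle wells and 100% = parental cells lacking receptor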)). Conditions: cell-based LRH-1 luciferase reporter, inverse agonism; at 3.6 µM; stronger effect = higher value.
Sequence of Nuclear receptor subfamily 5 group A member 2 (Homo sapiens) (O00482 whole entry, looked up): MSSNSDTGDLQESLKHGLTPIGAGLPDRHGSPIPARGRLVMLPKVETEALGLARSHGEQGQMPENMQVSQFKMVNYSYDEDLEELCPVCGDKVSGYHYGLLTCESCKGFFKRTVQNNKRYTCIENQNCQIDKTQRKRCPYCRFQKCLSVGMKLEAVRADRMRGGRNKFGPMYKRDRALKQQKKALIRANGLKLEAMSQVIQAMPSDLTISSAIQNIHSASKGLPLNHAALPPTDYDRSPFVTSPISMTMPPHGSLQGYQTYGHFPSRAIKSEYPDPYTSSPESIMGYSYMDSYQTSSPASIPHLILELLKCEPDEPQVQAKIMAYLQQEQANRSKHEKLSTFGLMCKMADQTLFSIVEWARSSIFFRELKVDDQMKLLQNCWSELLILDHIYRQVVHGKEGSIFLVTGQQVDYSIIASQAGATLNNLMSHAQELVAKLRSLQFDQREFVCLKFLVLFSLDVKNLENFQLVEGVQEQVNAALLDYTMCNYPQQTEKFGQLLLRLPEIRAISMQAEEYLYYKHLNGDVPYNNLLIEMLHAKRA
With Nc1nc2ccccc2cc1C(=O)NCc1ccc(-c2ccccc2)cc1 the inhibition was 59.4% (active).
Work on C/C(=N/N1CCN(Cc2cccc3ccccc23)CC1)c1cccnc1 yielded an inhibition of -17.6%.
For Cc1ccc(SCc2ccc(C(=O)NCc3ccncc3)cc2)cc1, the inhibition was 55.9% (active).
With CCN(CC)S(=O)(=O)c1ccc(N2CCOCC2)c(NC(=O)c2[nH]c(C)c(C(C)=O)c2C)c1 the inhibition was 51.5% (active).
For CCOc1ccc(NC(=O)COC(=O)C2CCC(=O)N2)c([N+](=O)[O-])c1 (centres undefined), the inhibition was 50.5% (active).
With Cc1ccc(NC(=O)CCl)c(C)c1 the inhibition was 59.3% (active).
With O=C(CSc1n[nH]c(-c2ccccn2)n1)Nc1ccc(Cl)cc1 the inhibition was 70% (active).
O=[N+]([O-])c1ccc(S(=O)Cc2ccccc2)c([N+](=O)[O-])c1 (centres undefined) was tested, and the inhibition was 43.5% (active).
With COc1ccc(C2=CC(=O)OC3(CCCC3)O2)cc1 the inhibition was 60.5% (active).
OCC1OC(n2cnc3c(/C=C(\O)c4ccccc4)ncnc32)C(O)C1O (centres undefined) gave an inhibition of -13.9%.
In the case of CCCc1cc(NCC2CCCO2)n2c(nc3ccccc32)c1C#N (centres undefined), the inhibition was 40.1%.
For C#Cc1cc(N2CCN(C(=O)c3ccoc3)CC2)n2nc(-c3cccc(Cl)c3)cc2n1, the inhibition was 55.6% (active).
CCC(=O)N1CCN(c2ccc(NC(=O)c3ccc([N+](=O)[O-])o3)cc2)CC1 was tested, and the inhibition was 78% (active).
COc1ccc(CCNC(=O)c2ccc(CSc3ccc(Cl)cc3)o2)cc1OC was tested, and the inhibition was 28.3%.
CC(=O)Nc1sc2c(c1-c1nc3ccccc3s1)CN(C(C)C)CC2 was tested, and the inhibition was 66.4% (active).
For COc1ccccc1NC(=O)CN1CCN(CC(=O)Nc2ccc(S(N)(=O)=O)cc2)CC1, the inhibition was 49.8% (active).
With O=C(COC(=O)c1ccccc1O)Nc1ccc(N2CCOCC2)cc1 the inhibition was 59.3% (active).
With O=C(CN1C(=O)NC2(CCCCCC2)C1=O)Nc1ccc([N+](=O)[O-])cc1 the inhibition was 63.1% (active).
In the case of CC1CCCC(C)N1C(=O)COC(=O)Cc1ccc(Cl)cc1 (centres undefined), the inhibition was 51.2% (active).
CC(=O)CSc1nc(N)c(C#N)c(-c2cccs2)c1C#N was tested, and the inhibition was 57.7% (active).
For Cc1cccc(NC(=O)COC(=O)c2cccs2)c1C, the inhibition was 52.7% (active).
With Cc1cc([N+](=O)[O-])ccc1NC(=O)CSc1nnc(C)n1C the inhibition was 60.6% (active).
With COc1ccc(OC)c(C2NC(=O)c3sc(=S)n(-c4ccccc4)c3N2)c1 (centres undefined) the inhibition was 53.5% (active).
CN(C)c1ccc(CN(C(=O)C2COc3ccccc3O2)C2CCS(=O)(=O)C2)cc1 (centres undefined) gave an inhibition of 35.1%.
With COc1ccc(CCNC(=O)COC(=O)C23CC4CC(CC(Br)(C4)C2)C3)cc1 the inhibition was 53.8% (active).
With CN(CCC#N)Cc1cc(=O)oc2ccc3ccccc3c12 the inhibition was 55.2% (active).
With O=[N+]([O-])c1ccc(N2CCCC2)nc1N1CCCC1 the inhibition was 59.7% (active).
O=c1c2ccccc2ncn1Cc1ccco1 gave an inhibition of 10.5%.
For Cc1cccc(OCC(=O)Nc2ccncc2)c1C, the inhibition was 60% (active).
O=C(COC(=O)c1cccc(O)c1)Nc1ccc(N2CCOCC2)cc1 was tested, and the inhibition was 54.3% (active).
CCOc1ccc(NC(=O)CSc2nnc(C(C)C)n2CC)cc1 was tested, and the inhibition was 49.3% (active).
O=[N+]([O-])c1ccc(N2CCCC2)cc1NC1CC1 was tested, and the inhibition was 47.1% (active).
O=C(Nc1ccc2[nH]c(=O)[nH]c2c1)c1ccc([N+](=O)[O-])o1 was tested, and the inhibition was 65.1% (active).
For NC(=O)C1CCN(C(=O)COc2ccc3c4c(c(=O)oc3c2)CCC4)CC1, the inhibition was 42.7% (active).
For O=C(C(Cl)c1ccccc1)N1CCOCC1 (centres undefined), the inhibition was 56.5% (active).
For CC(=O)N1CCc2c(sc(NC(=O)CCS(=O)(=O)c3ccccc3)c2C#N)C1, the inhibition was 60.1% (active).
In the case of Cc1ccc(NC(=O)CSc2nc3[nH]c(=O)cc(O)c3s2)c(Br)c1, the inhibition was 56.3% (active).
For CC(=O)N1CCc2c(sc(NC(=O)CCS(=O)(=O)c3ccc(C)cc3)c2C#N)C1, the inhibition was 52.5% (active).
For CCOc1ccc(NC(=O)COC(=O)COc2cccc3c2OC(C)(C)C3)cc1, the inhibition was 61.5% (active).
